Compound activity from PubChem.
NPR1 activator: GC-A stimulated cGMP production enhancers – HEK293 GC-A cells, cGMP TR-FRET, EC30 ANP, primary screen; 370,000 compounds, 0.14% hits; Atrial natriuretic peptide receptor 1 (Homo sapiens), P16066; activation, % at 10 µM; 0% at EC30 ANP, 100% saturating ANP; in the data active means activation above about 40%
NPR2 activator: human GC-B receptor activators, primary screen, HEK293 GC-B cells, cGMP TR-FRET, EC30 CNP. 0% at EC30 CNP, 100% saturating CNP. activation, % at 10 µM. 370,000 compounds, 0.11% hits. AID 1920062, 2024;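 active means activation at 10 µM reaching about 35% in either raw or pattern-adjusted values, limit read from the data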
HDAC3 inhib: HDAC3 deacetylase inhibitors, primary screen, biochemical, fluorescence, cell-free homogeneous; Histone deacetylase 3 (Homo sapiens), O15379; recombinant HDAC3, fluorogenic peptide/trypsin coupled; inhibition, % at 8.3 µM; 320,000 compounds, 0.15% hits; in the data active means inhibition above about 26%, passing the limit was not always enough; inconclusive means no clear call, values can overlap the other calls
ALR H2O2 inh: inhibitors of human ALR sulfhydryl oxidase, primary screen, biochemical, H2O2 detection, HRP-luminol luminescence, single point. FAD-linked sulfhydryl oxidase ALR (Homo sapiens), P55789. purified ALR, DTT oxidation. inhibition, % (concentration not given with the values). 290,000 compounds, 3.8% hits;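 active means mean replicate inhibition above about 79%, with every replicate also reaching it, limit read from the data; inconclusive means only one of the two criteria met; inactive means mean below limit and not every replicate reaching it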
Each line names hits and unclear results; the compound was inactive in the other large screens. Shown is part of a subset that was picked to be rich in hits.

O=[N+]([O-])c1cccc(CN2CCN(c3cccc4[nH]ccc34)CC2)c1	ALR H2O2 inh 99
Cc1ccc(/C=C2\SC(=S)N(CCC(=O)NNC(=O)c3ccc(O)cc3)C2=O)cc1	none
CC1(C)Oc2ccc(C(=O)N/N=C/c3ccc(O)cc3)cc2NC1=O	ALR H2O2 inh 99.3
O=C(COc1coc(CN2CCN(c3ccccc3)CC2)cc1=O)NCC1CCCO1 (centres undefined)	ALR H2O2 inh 93.4
Cc1cc(Cl)cc2sc(=S)[nH]c12	none (no result: HDAC3 inhib, ALR H2O2 inh)
COc1ccc(NC(=S)N2CCNC(=O)C2CC(=O)Nc2cccc(Cl)c2C)cc1 (centres undefined)	none
Cc1ccc(C(=O)Nc2nc(=O)n(C)s2)cc1	none
CCc1nc(CN(C)C(=O)C2CCC(=O)N(CCc3cccc(F)c3)C2)no1 (centres undefined)	none
CC12CCC(C(=O)N/N=C/c3ccc(O)cc3)(OC1=O)C2(C)C (centres undefined)	ALR H2O2 inh 99
Nc1nc2c(Br)ccc(Br)c2cc1C(=O)NCc1cccc2ccccc12	none (no result: HDAC3 inhib, ALR H2O2 inh)
CCOC(=O)c1c(-c2ccccc2)csc1NC(=S)NC	none
CCCCN1C(=O)c2ccccc2NC1c1ccc(OC)c(COc2ccc(NC(C)=O)cc2)c1 (centres undefined)	none (no result: HDAC3 inhib, ALR H2O2 inh)
COC(=O)c1cc(-c2ccc(Br)cc2)on1	NPR1 activator 59
Cc1ccc2c(c1)c1c(n2C)-c2[nH]ncc2CC1	ALR H2O2 inh 94
O=C(CSc1ncnc2ccccc12)Nc1cc(S(=O)(=O)N2CCCCC2)ccc1Cl	none
CC(=O)N(C(C)=O)C1=C(C#N)C2(CCCCC2)Cc2ccccc21	none
Nc1ccc2nc(N)sc2c1	none (no result: HDAC3 inhib, ALR H2O2 inh)
CC(C)c1ccc(O)c(NC(=O)c2cccnc2)c1	ALR H2O2 inh 89
CCN1CCN(C(=O)CSCc2nc(-c3ccc(OC)c(OC)c3)oc2C)CC1	ALR H2O2 inh 98.5
CCN(C[C@H]1N[C@@](C)(C(=O)OC)[C@H]2C(=O)N(Cc3ccccc3)C(=O)[C@@H]12)C(=O)Nc1ccc(F)cc1	none (no result: ALR H2O2 inh)
O=C1c2c(O)cc(O)cc2O[C@@]12c1c(cc(O)c3c1O[C@H](c1ccc(O)cc1)[C@@H](O)C3)O[C@@H]2c1ccc(O)cc1	ALR H2O2 inh 99
Nc1nc(Nc2ccccc2)n[nH]1	ALR H2O2 inh 98 (no result: HDAC3 inhib)
O=C(CSCC(=O)Nc1nc(-c2ccc3c(c2)OCO3)cs1)Nc1nccs1	ALR H2O2 inh 99
COc1cc2ccc(=O)oc2cc1OCC(O)C(C)(C)O (centres undefined)	none
CCOC(=O)C1(CCc2ccccc2)CCN(C(=O)C(C)n2cncn2)CC1 (centres undefined)	none
CCC/C(=N\NC(=O)C1CC1)c1ccc(Br)cc1	none
Cc1cc(C)nc(CCNC(=O)CC2C(=O)NCCN2Cc2ccccc2)n1 (centres undefined)	none
O=C1CSC(c2ccccn2)N1c1ccc(Br)cc1 (centres undefined)	none
COc1ccc(N/N=C(\C#N)C(=N)N2CCCCC2)cc1	ALR H2O2 inh 99
COc1cc(/C=N/Nc2nc(C)cc(C)n2)ccc1O	none (no result: HDAC3 inhib, ALR H2O2 inh)
CCN(CC)c1ccc(NC(=O)c2cnc3ccccn3c2=O)c(C)c1	ALR H2O2 inh 99
CC(C)c1ccc(NC(=O)c2cccnc2)cc1	none
COc1cccc(N(C)C(=O)[C@@H](C)[C@@H](O)c2ccc(C(C)=O)cc2)c1	none (no result: HDAC3 inhib, ALR H2O2 inh)
CC(=O)Nc1cccc(N)c1	none
Cc1ccc(O)c(NC(=S)NC(=O)c2ccccc2Cl)c1	ALR H2O2 inh 97.3
Cc1nc(N/N=C/c2ccc(O)cc2O)cc(N2CCOCC2)n1	ALR H2O2 inh 95
Cc1c(CCC(=O)N[C@@H](CC(C)C)C(=O)O)c(=O)oc2cc3oc4c(c3cc12)CCCC4	none
O=C(CCS(=O)(=O)c1ccccc1)Nc1cccc2c1C(=O)NC2=O	none
CN(C)C(=O)c1c(-c2ccccc2)oc2ccc(O)cc12	ALR H2O2 inh 98.2
CN(C)c1ccc(C(c2nnnn2C(C)(C)C)N2CCN(C(=O)c3ccco3)CC2)cc1 (centres undefined)	ALR H2O2 inh 90.3
COC(=O)[C@]12C[C@H](CC(=O)NCc3cccc4ccccc34)C(=O)N(Cc3ccc(Cl)cc3Cl)C1=C[C@H](C(C)C)O[C@@H]2C1CC1	none (no result: HDAC3 inhib, ALR H2O2 inh)
Clc1ccc(COc2cccc(CNCc3ccncc3)c2)cc1	none (no result: ALR H2O2 inh)
O=C(N/N=C/c1c[nH]c2ccccc12)c1ccc(O)c(O)c1	ALR H2O2 inh 99
COc1ccc(CNc2cc(C)ccc2C)c(OC)c1OC	ALR H2O2 inh 98.3
Cc1cc([N+](=O)[O-])nn1CCCC(=O)N1CCN(c2ccccc2)CC1	ALR H2O2 inh 98
Cc1ccc(NC(=S)NNc2ccc(C(=O)O)cc2[N+](=O)[O-])cc1C	ALR H2O2 inh 98.7
COC(=O)c1cc(-c2c(C)nn(-c3ccccc3)c2C)n[nH]1	ALR H2O2 inh 85.9
Cc1ccc(N2NC(=O)/C(=C\c3cc4c(cc3[N+](=O)[O-])OCO4)C2=O)cc1C	ALR H2O2 inh 94
COc1ccccc1N1C(=O)CC(N2CCN(c3ccc(F)cc3)CC2)C1=O (centres undefined)	HDAC3 inhib inconclusive, ALR H2O2 inh 97
Nc1ccccc1C(=O)NNc1c2ccccc2nc2ccccc12	ALR H2O2 inh 98
Cc1ccc(Nc2c(-c3ccco3)nc3ccccn23)cc1	ALR H2O2 inh 99.1
CC(/C=C/c1ccc(N(C)C)cc1)=N\N=C(/N)SC1CC(=O)N(c2ccc(C(=O)O)cc2)C1=O (centres undefined)	ALR H2O2 inh 100
CN(C)c1ccc(/C=N/NS(=O)(=O)c2ccc(Br)cc2)cc1	ALR H2O2 inh 90
COc1ccccc1-c1cc(C(F)(F)F)nc(N2CCCC2)n1	none
O=C(CC1CCCC1)N1CCCC(Nc2cccc(F)c2)C1 (centres undefined)	ALR H2O2 inh 92.2
CCn1cc(C(=O)NC(=S)Nc2ccccc2Br)cn1	none
O=C(O)C1CCCN1C(=O)c1cccc(Cl)c1 (centres undefined)	none (no result: HDAC3 inhib, ALR H2O2 inh)
O=c1c2cc3c(=O)n(-c4ccccc4O)c(=O)c3cc2c(=O)n1-c1ccccc1O	none
N#Cc1c(NC(=O)CSc2ncccn2)oc(-c2ccccc2)c1-c1ccccc1	none
Cc1ccc(NC(=O)CSc2nccn(-c3ccc4c(c3)OCCO4)c2=O)cc1	ALR H2O2 inh 99
Cc1oc(-c2ccc(Cl)cc2)nc1CN1CCCC(C(=O)NCCCN2CCCC2=O)C1 (centres undefined)	none
COCCNC(=O)CNS(=O)(=O)c1ccc2nc(C)sc2c1	none
O=C(CSCc1ccc(Cl)cc1Cl)Nc1ccccc1C(=O)Nc1ccc(C(=O)O)cc1	ALR H2O2 inh 97
C=CCn1c(SCC(=O)c2ccc(O)c(O)c2)nnc1-c1cccc(OC)c1	ALR H2O2 inh 99
COc1cc(OC)cc(-n2nnnc2SCC(=O)N2CCCC2)c1	none
CC(C(=O)NCCCc1ccccc1)c1ccc([N+](=O)[O-])cc1 (centres undefined)	none
